Results filed as inconclusive are left out. Some structures have more than one record in an assay (separate samples or runs), and their calls can disagree. Active and inactive are the calls of the source. Rule for the calls, unless noted: active = hit-call score of the fitted dose curve at least 0.9, where 1 is the maximum; inactive = score below 0.9.
Tests used:
[1] = target: human Vitamin D Receptor (VDR), VDR (gene 7421) (UniProt P11473); assay: ATG_VDR_TRANS: Attagene TRANS-FACTORIAL HepG2 Assay for human Vitamin D Receptor (VDR) (AID 2283022; active = hit-call score of the fitted dose curve at least 0.9, where 1 is the maximum)
How it was run: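 Transactivation by an exogenous VDR-Gal4 chimera in transiently transfected HepG2 cells was measured as reporter transcript level 24 hours after chemical treatment. RT-PCR products were analysed by capillary electrophoresis and fitted in the positive direction relative to DMSO.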

[2] = BSK_3C_SRB: Viability Assessment in the BioMAP Diversity Plus: 3C Assay (AID 2283023); details: primary human endothelial cells (HUVEC);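 note: fitted both ways against DMSO so a hit may be signal rise or drop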
How it was run: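 Cytotoxicity readout in parallel HUVEC 3C cultures: after 24 h compound exposure, cells fixed with 10% TCA, stained with 0.1% SRB and read at 560 nm. Gain or loss relative to DMSO fitted.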

[3] = read-out: Matrix Metallopeptidase 1 (MMP1), MMP1 (gene 4312); assay: BSK_BE3C_MMP1: BioMAP Diversity Plus: BE3C Assay for Matrix Metallopeptidase 1 (MMP1) Biomarker Activity (AID 2283024); details: primary human bronchial epithelial cells; actives raise or lower the signal
How it was run: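 Dose cells, wait 24 h, run MMP1 ELISA; cells are human bronchial epithelial primaries. Both increases and decreases relative to DMSO counted.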

[4] = BSK_3C_Vis: BioMAP Diversity Plus: 3C Assay for Morphology Visualization (AID 2283025); details: primary human endothelial cells (HUVEC);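 note: fitted both ways so gain or loss versus DMSO counts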;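 for AC50: light microscopy image of cell morphology used as background control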
How it was run: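 Endothelial cells from human umbilical vein were treated with test chemicals for 24 h and inspected by light microscopy for changes in cell conformation.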

[5] = read-out: Pselectin, SELP (gene 6403); assay: BSK_4H_Pselectin: BioMAP Diversity Plus: 4H Assay for Pselectin Biomarker Activity (AID 2283026); details: primary human endothelial cells (HUVEC); actives raise or lower the signal
How it was run: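 Human vascular endothelium from umbilical vein; P-selectin measured by ELISA at 24 h post-dose, with cytotoxicity checked by sulforhodamine B total-protein staining in parallel cultures (0.1% SRB after 10% TCA fixation, read at 560 nm).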

[6] = BSK_4H_SRB: Viability Assessment in the BioMAP Diversity Plus: 4H Assay (AID 2283027); details: primary human endothelial cells (HUVEC);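 note: cells exposed to compound for 24 h before staining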;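 for AC50: curves fitted both ways versus DMSO so AC50 may be loss or gain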
How it was run: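 Absorbance at 560 nm of SRB-stained total protein served as the viability read-out in confluent primary human umbilical vein endothelium 24 h after chemical treatment. Curves were fitted bidirectionally against DMSO as negative control.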

[7] = read-out: Thrombomodulin, THBD (gene 7056); assay: BSK_3C_Thrombomodulin: BioMAP Diversity Plus: 3C Assay for Thrombomodulin Biomarker Activity (AID 2283029); details: primary human endothelial cells (HUVEC); actives raise or lower the signal
How it was run: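 Thrombomodulin ELISA, human primary HUVEC, 24 h post-dose; data fitted in both directions relative to DMSO.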

[8] = read-out: Urokinase-type plasminogen activator receptor (uPAR), PLAUR (gene 5329); assay: BSK_4H_uPAR: BioMAP Diversity Plus: 4H Assay for Urokinase-type plasminogen activator receptor (uPAR) Biomarker Activity (AID 2283030); details: primary human endothelial cells (HUVEC); actives raise or lower the signal
How it was run: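 uPAR level read by ELISA on HUVEC cultures (BioMAP 4H) 24 h post-dosing, analyzed for gain or loss relative to DMSO. Parallel SRB staining assessed overt cytotoxicity.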

[9] = read-out: Vascular endothelial growth factor receptor 2 (Homo sapiens) (UniProt P35968); assay: BSK_4H_VEGFRII: BioMAP Diversity Plus: 4H Assay for Vascular endothelial growth factor receptor 2 (VEGFR2) Biomarker Activity (AID 2283031); details: primary human endothelial cells (HUVEC); actives raise or lower the signal;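 for AC50: cell-surface VEGFR2 protein level quantified by ELISA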
How it was run: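 Measured by ELISA after 24 h of compound treatment: VEGFR2 on primary human umbilical vein endothelial cells, fitted in both directions relative to DMSO. Parallel cultures received SRB staining (560 nm) for overt cytotoxicity.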

[10] = BSK_BE3C_SRB: Viability Assessment in the BioMAP Diversity Plus: BE3C Assay (AID 2283028); details: primary human bronchial epithelial cells;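 note: measured 24 h after chemical dosing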
How it was run: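 Cytotoxicity read-out: SRB (0.1%) staining of TCA-fixed (10%) human lung bronchial epithelial cells, absorbance 560 nm, 24 h post-dosing. Curves fitted both directions relative to DMSO.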

Sequence of human Vitamin D Receptor (VDR), VDR (gene 7421) (P11473 whole entry, looked up, the tested form may be a part): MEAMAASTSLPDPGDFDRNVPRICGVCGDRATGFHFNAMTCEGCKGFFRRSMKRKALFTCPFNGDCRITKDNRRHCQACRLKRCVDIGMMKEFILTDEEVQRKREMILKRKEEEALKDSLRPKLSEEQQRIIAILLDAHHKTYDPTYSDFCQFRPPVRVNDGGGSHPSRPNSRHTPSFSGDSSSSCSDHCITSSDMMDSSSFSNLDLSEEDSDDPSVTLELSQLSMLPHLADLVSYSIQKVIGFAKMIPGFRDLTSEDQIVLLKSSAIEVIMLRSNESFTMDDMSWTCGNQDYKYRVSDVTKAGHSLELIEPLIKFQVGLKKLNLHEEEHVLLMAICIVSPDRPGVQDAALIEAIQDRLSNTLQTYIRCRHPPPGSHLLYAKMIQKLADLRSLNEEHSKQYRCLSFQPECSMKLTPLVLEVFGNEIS

SMILES	outcome [1]	AC50 [2]	AC50 [3]	AC50 [4]	AC50 [5]	AC50 [6]	outcome [7]	AC50 [8]	AC50 [9]	outcome [2]	outcome [3]	outcome [4]	outcome [5]	outcome [6]	outcome [10]	outcome [8]	outcome [9]
O=C1C=CC(=O)c2ccccc21	inactive	4.92 µM (active)	5.57 µM (active)	4.06 µM (active)	1.62 µM (active)	2.55 µM (active)	inactive	1.99 µM (active)	5.18 µM (active)	–	–	–	–	–	–	–	–
O=[N+]([O-])c1ccc(Nc2ccccc2)cc1	inactive	–	–	–	–	–	inactive	–	–	inactive	inactive	inactive	inactive	inactive	inactive	inactive	inactive
CC(C)=CC1C(C(=O)OCc2cccc(Oc3ccccc3)c2)C1(C)C (configuration not stated)	inactive	26.7 µM (active)	–	37.6 µM (active)	–	–	inactive	–	–	–	inactive	–	inactive	inactive	–	inactive	inactive
CC1(C)[C@H](C(=O)O[C@H](C#N)c2cccc(Oc3ccccc3)c2)[C@@H]1/C=C(\Cl)C(F)(F)F	inactive	–	0.0142 µM (active)	–	–	–	inactive	–	–	inactive	inactive	inactive	inactive	inactive	–	inactive	inactive
OC(Cc1ccccc1Cl)(Cn1[nH]cnc1=S)C1(Cl)CC1 (configuration not stated)	inactive	32 µM (active)	–	–	20 µM (active)	27.8 µM (active)	inactive	20 µM (active)	20 µM (active)	–	inactive	inactive	–	–	inactive	–	–
Cc1ccccc1OP(=O)(Oc1ccccc1)Oc1ccccc1	inactive	35.8 µM (active)	6.66 µM (active)	11.6 µM (active)	20 µM (active)	20 µM (active)	inactive	32.2 µM (active)	20 µM (active)	–	–	–	–	–	–	–	–
c1ccc2sc(SNC3CCCCC3)nc2c1	inactive	–	–	–	–	–	inactive	–	–	inactive	inactive	inactive	inactive	inactive	inactive	inactive	inactive

— PubChem BioAssay (EPA / NIEHS)
